# Records with an inconclusive call do not appear. Values without a mark were called inactive. The source made the active and inactive calls. Calls follow the shape of the dose curve; as a rule, active = well fitted inhibition curve with a large enough effect in the signal ratio in the repeat runs (not every such curve was filed as active); inconclusive = weak or mixed curves, or effect the other way; inactive = no such curve, though single readings can be large or run the other way; the % refers to the signal ratio.
# Biological target: Vitamin D3 receptor (Homo sapiens) (UniProt P11473)
# Sequence (P11473 whole entry, looked up): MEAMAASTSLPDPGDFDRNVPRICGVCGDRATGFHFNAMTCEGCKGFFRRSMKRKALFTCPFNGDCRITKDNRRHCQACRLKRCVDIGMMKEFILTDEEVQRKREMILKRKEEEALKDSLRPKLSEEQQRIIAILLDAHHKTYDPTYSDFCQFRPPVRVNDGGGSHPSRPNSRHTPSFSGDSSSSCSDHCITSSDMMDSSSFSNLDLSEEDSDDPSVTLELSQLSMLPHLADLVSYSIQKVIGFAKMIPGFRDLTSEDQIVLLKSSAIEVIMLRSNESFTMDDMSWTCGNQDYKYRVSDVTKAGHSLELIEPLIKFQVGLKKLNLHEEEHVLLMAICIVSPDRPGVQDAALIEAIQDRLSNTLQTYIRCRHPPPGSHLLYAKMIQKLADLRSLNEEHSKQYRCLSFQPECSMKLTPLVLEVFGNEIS
# Experiment: qHTS assay to identify small molecule antagonists of the vitamin D receptor (VDR) signaling pathway (AID 743223)
# Details: VDR-UAS-bla HEK293T, beta-lactamase FRET ratio, 16 h; series mostly up to 61 µM; activity change, negative = inhibition: at the top concentration
# Text: U.S. Tox21 Program National Center for Advancing Translational Sciences [NCATS] NIH Chemical Genomics Center [NCGC] U.S. Environmental Protection Agency [EPA] National Institutes of Environmental Health Sciences [NIEHS] National Toxicology Program [NTP] U.S. Food and Drug Administration [FDA] Tox21 Assay Overview: The vitamin D receptor (VDR), a member of nuclear hormone receptor superfamily, plays a critical role in calcium homeostasis and bone metabolism. It is also involved in cell differentiation and growth, and thrombogenicity.
# Tox21 Assay Protocol Summary: VDR-bla cells were dispensed at 2,000 cells/5 uL of assay medium per well into black wall/clear-bottom 1536-well plates using a Multidrop Combi (Thermo Fisher Scientific, Waltham, MA) dispenser. After the assay plates were incubated at a 37C and 5% CO2 for 4 h, 23 nL of compounds dissolved in DMSO, positive controls or DMSO only was transferred to the assay plate by a Pintool station (Kalypsys, San Diego, CA), followed by addition of 1 uL of 1alpha, 25-Dihydroxy Vitamin D3 (3 nM, final concentration in the wells) using a Bioraptr Flying Reagent Dispenser (FRD) workstation (Beckman Coulter, Indianapolis, IN). The plates were incubated at 37C and 5% CO2 for 16 h, and then 1 uL of LiveBLAzerTM B/G FRET substrate was added using a Bioraptr FRD. The plates were incubated at room temperature for 2 h and fluorescence intensity was measured by an Envision plate reader (PerkinElmer, Shelton, CT).
# % is scaled to controls: 0 for no effect and ±100 for the full control effect; potency is read from the fitted curve at half-maximal effect.
Structure (SMILES),"activity change, negative = inhibition",Potency
Cc1onc(-c2ccccc2Cl)c1C(=O)N[C@@H]1C(=O)N2[C@@H]1SC(C)(C)[C@@H]2C(=O)O,1.96%,–
O=C(NOCC1CC1)c1ccc(F)c(F)c1Nc1ccc(I)cc1Cl,0.0954%,–
O=Cc1cc(O)ccc1Br,-0.158% [at 78.8 µM],–
CCCCCCCCCCCCCCCS(=O)(=O)Oc1ccccc1,13.8%,–
Cc1c(C)c2c(c(C)c1O)CCC(C)(COc1ccc(CC3SC(=O)NC3=O)cc1)O2 (stereo not given),-1.76%,–
CCCCCCC[N+](CC)(CC)CCCCc1ccc(Cl)cc1,8.33%,–
CCCCCCCCCCCCCCCC(=O)OC[C@H](O)[C@H]1OC(=O)C(O)=C1O,-0.717%,–
CCCCCCCCCCC=O,-13.4% [at 78.8 µM],–
C[n+]1ccn(Cc2ccccc2)c1,-3.01%,–
CCCCCCCCCCCCc1ccc(O)cc1,–,13.8 µM (active)
Nc1ccc2cc(S(=O)(=O)O)cc(O)c2c1N=Nc1ccccc1C(F)(F)F,6.13%,–
CCCC(C)c1ccccc1O (stereo not given),-9.32%,–
CCCCCCCC[P+](CCCCCCCC)(CCCCCCCC)CCCCCCCC,–,19.4 µM (active)
CC(NN)c1ccccc1 (stereo not given),-7.49% [at 28.5 µM],–
CCCCCOC(=O)CCCC,0.987%,–
Clc1ccc2nsnc2c1NC1=NCCN1,-7.99%,–
CCOC(=O)O[C@]1(C(=O)OCCl)CC[C@H]2[C@@H]3CCC4=CC(=O)C=C[C@]4(C)[C@H]3[C@@H](O)C[C@@]21C,12.7%,–
CCC(Cl)C(Cl)C(Cl)CC(Cl)C(Cl)C(C)Cl (stereo not given),-10.8%,–
O=C(c1ccc(O)cc1O)c1ccc(O)cc1O,-9.97%,–
CCCCCCCCCCn1cc[n+](CCCCCCCCCC)c1C,–,19.5 µM (active)

Structure (SMILES),"activity change, negative = inhibition",Potency
CO[Si](CCCNc1ccccc1)(OC)OC,1.23%,–
CCCCCCCCCCCCCCCCCC[N+](C)(C)Cc1ccccc1,–,22.1 µM (active)
CCCC1O[C@@H]2C[C@H]3[C@@H]4CCC5=CC(=O)C=C[C@]5(C)[C@H]4[C@@H](O)C[C@]3(C)[C@]2(C(=O)CO)O1 (stereo not given in full),4%,–
Oc1ccc2c(c1)-c1ccccc1C2,-9.44%,–
Oc1ccc(C2(c3ccc(O)cc3)CC3CC2C2CCCC32)cc1 (stereo not given),–,47 µM (active)
Cc1cc(N)c(S(=O)(=O)O)cc1Cl,-4.49% [at 78.8 µM],–
C1CCCC1,0.335%,–
CSc1ccc(C(=O)c2[nH]c(=O)[nH]c2C)cc1,-0.623%,–
NNc1nc(-c2ccccc2)cs1,-10.4% [at 78.8 µM],–
N=C1N=C(N)c2ccccc21,1.2%,–
COC(=O)c1cc(Cl)ccc1OC,-0.804%,–
O=C(Nc1ccc(Oc2ccc(Cl)cc2)c(Cl)c1)c1cc(I)cc(I)c1O,1.29%,–
CCCCCCCCOc1ccccc1C(=O)Nc1ccc(C(=O)OCC[N+](C)(CC)CC)cc1,15.4%,–
CCc1cc(Cc2cc(CC)cc(C(C)(C)C)c2O)c(O)c(C(C)(C)C)c1,–,17.4 µM (active)
CCCCCCCCCCCCCCCC[N+](C)(C)CCN(Cc1ccc(OC)cc1)c1ncccn1,–,21.3 µM (active)
c1ccc(CSCc2ccccc2)cc1,-1.44%,–
CC(C)(C)C(=O)OCOC(=O)[C@@H]1N2C(=O)[C@@H](NC(=O)[C@H](N)c3ccccc3)[C@H]2SC1(C)C,1.11%,–
NNc1nc(-c2ccc(N)cc2)cs1,3.37%,–
O=C(N/N=C/c1ccccc1O)c1ccncc1,–,19 µM (active)
C/C=C(\C)C(=O)OCc1ccccc1,-7.88%,–

# Source: PubChem BioAssay (Tox21)
